This note sets out measurements from PubChem BioAssay AID2147 (National Center for Advancing Translational Sciences (NCATS), 2009).

Structures are written as SMILES. Among all 230,000 compounds or so, about 3,600 (1.6%) were called active. Where a call stands in place of a potency, no number is given. Inconclusive results (about 15%) are left out. The call rests on the fitted dose curve; in most records, active means well fitted inhibition curve with a large enough effect (not every such curve was filed as active); inconclusive means small, poorly fitted or top-dose-only effect, or another doubt; inactive means no such curve, though single readings can be large or run the other way. This excerpt belongs to a sample that is enriched for actives.
Further: nearly all actives have a fitted effect of over 50% in size.
Potency means the concentration at half of the fitted maximal effect.

Sequence of Lysine-specific demethylase 4E (Homo sapiens) (B2RXH2 1-337 limits assumed): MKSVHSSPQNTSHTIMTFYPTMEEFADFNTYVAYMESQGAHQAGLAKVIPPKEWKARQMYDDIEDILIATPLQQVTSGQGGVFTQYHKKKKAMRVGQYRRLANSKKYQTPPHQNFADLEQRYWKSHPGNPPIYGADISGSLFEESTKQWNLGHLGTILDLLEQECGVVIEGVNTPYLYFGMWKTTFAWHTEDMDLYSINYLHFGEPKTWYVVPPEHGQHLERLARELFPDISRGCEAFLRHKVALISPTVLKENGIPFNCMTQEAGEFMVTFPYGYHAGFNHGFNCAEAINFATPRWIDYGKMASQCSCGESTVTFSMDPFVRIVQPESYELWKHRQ

The test addresses Lysine-specific demethylase 4E (Homo sapiens) (UniProt B2RXH2). In words: qHTS Assay for Inhibitors of Human Jumonji Domain Containing 2E (JMJD2E). To be noted: JMJD2E catalytic domain, FDH-coupled NADH fluorescence (FDH is formaldehyde dehydrogenase); series mostly up to 57.1 µM. A general note: Quantitative high-throughput screening tests each substance at several concentrations.
As to `O=C(COC(=O)c1ccc2c(c1)OCCO2)NCc1ccccc1`, the Potency result is “inactive”. On the same count and under the same terms, the entry for `COCCn1c(SCC(=O)Nc2cc(OC)ccc2OC)nc2c(c1=O)SC(C)C2` (stereo not drawn) is “inactive”; for `CCOC(=O)c1c(C)oc(C)c(C(=O)OCC)c1=O` it is “inactive”; for `COC(=O)c1c(C)oc(C)c1S(=O)(=O)NCc1ccc(Cl)cc1` it is “inactive”. Still for that read-out and setting: the entry for `Oc1ccc(-c2nnc(Nc3ccccc3)c3ccccc23)cc1` is “inactive”; for `COCCCNC(=S)N(Cc1ccccc1)Cc1ccc(F)cc1` it is “inactive”; for `Oc1ccc(CNc2ccccc2O)cc1` it is 15.8 µM (active). On to `Cc1c(CCOC(=O)CC23CC4CC(CC(C)(C4)C2)C3)sc[n+]1Cc1ccc([N+](=O)[O-])cc1`, for which the Potency is 10 µM (active). Turning to `Cc1cc(C)nc(S/C=C/C(=O)c2ccccc2)n1`, the Potency result was “inactive”. Still for that read-out and setting: next, `COc1cccc(/C=N/Nc2cc(C)nc(-c3ccccc3O)n2)c1O`: “inactive”; `CN(C)c1cc(-c2ccc(F)cc2)oc(=O)c1Cl`: “inactive”; `CCN(CC)c1ccc(/C=N/NC(=O)c2cnccn2)c(O)c1`: 10 µM (active). On to `COCc1c(C(=O)N/N=C/C2CC=CCC2)nnn1-c1nonc1N` (stereo not drawn), for which the Potency result is “inactive”. The same measure, in the same setting: the entry for `CCCN(CCc1ccccc1)C1CCc2c(O)cccc2C1` (stereo not drawn) is “inactive”; for `O=C(CCCl)Nc1ccc(S(=O)(=O)NCc2ccco2)cc1` it is “inactive”. As for `Cc1ccc(/C=N/NC(=S)Nc2cccc(S(=O)(=O)N(C)C)c2)o1`, the Potency result is “inactive”.

Turning to `c1ccc(CSc2nnc(-c3ccco3)n2Cc2ccccc2)cc1`, the Potency entry was “inactive”. Same read-out and setting: next, `Cc1ccc(C(=O)NC(=S)Nc2ccccc2C)cc1`: “inactive”; `COc1ccc(N(Cc2ccccc2)S(=O)(=O)c2cccc(C(=O)O)c2)cc1`: “inactive”. Still for that read-out and setting: the entry for `Cc1ccc(NC(=O)c2ccn(C(=O)Nc3ccccc3)n2)c(C)c1` is “inactive”.

For `CC#CC[N+](C)(C)CCCCCC`, the Potency result was “inactive”. On the same count and under the same terms, the entry for `C#CCNc1ccc(C(=O)OCC)cc1` is “inactive”; for `CN(C)C(=O)c1cccn(Cc2cccc(C(F)(F)F)c2)c1=O` it is “inactive”; for `Cn1c(=O)c2c(-c3cccc(Br)c3)c(C#N)c(N)nc2n(C)c1=O` it is “inactive”. The same measure, in the same setting: the entry for `NC(=O)c1ccc(N2CCOCC2)nc1` is “inactive”. On the same count and under the same terms, the figure for `CCCc1ccc(C(=O)[C@@H]2[C@@H](C(C)=O)N3c4ccc(F)cc4C=C[C@@H]3[C@@]23C(=O)Nc2ccccc23)cc1` is 14.1 µM (active); for `O=C(CSc1nc(O)c(Cc2ccccc2)c(=O)[nH]1)Nc1nc2c(s1)CCCC2` it is “inactive”; for `CCNC(=O)CC1C(=O)N(c2ccc(OC)cc2)C(=S)N1CCc1ccncc1` (stereo not drawn) it is “inactive”. With `Cc1ccc(N2C(=O)CC(Sc3ncn[nH]3)C2=O)cc1` (stereo not drawn), the Potency was 2.51 µM (active). The same measure, in the same setting: the entry for `Cc1csc(NC(=O)NC2(C(F)(F)F)Oc3ccccc3O2)n1` is “inactive”; for `O=c1c(-c2ccccc2)cnc2n1CCS2` it is “inactive”; for `O=C1C(c2ccccn2)=[N+]([O-])c2ccccc21` it is 12.6 µM (active).

On to `Cc1ccc(NC(=S)NCCN2CCOCC2)cc1`, for which the Potency result is “inactive”. Regarding `Cc1cc(C)c(C)c(S(=O)(=O)N[C@@H](C)C(=O)OC(C)C(=O)NC(N)=O)c1C` (stereo partly drawn), the Potency entry is “inactive”. As to `O=c1c2ccccc2c(-c2ccccc2)nn1Cc1ccccc1`, the Potency result was “inactive”. On the same count and under the same terms, next, `O=C(CCC(=O)Nc1ccccc1)N/N=C/c1ccccc1F`: “inactive”; `COC(=O)c1cc(C(=O)CSc2nc(C)cc(C)n2)ccc1O`: “inactive”. Same read-out and setting: the figure for `Cc1ccc(/C=N/NC(=O)C2=NNC(c3ccccc3)(c3ccccc3)C2)c(O)c1` is 10 µM (active).

Take `O=C1CCC(=O)N(O)CCCCCNC(=O)CCC(=O)N(O)CCCCCNC(=O)CCC(=O)N(O)CCCCCN1`: the Potency was 7.94 µM (active). Same read-out and setting: the entry for `CCOC(=O)c1c(C)[nH]c(=S)c(C#N)c1-c1ccccc1` is “inactive”; for `O=C(CNc1ccc(F)cc1F)NC(=O)NCc1ccco1` it is “inactive”. Still for that read-out and setting: the figure for `CCOc1cccc(/C=N/N2C(=O)CSC2=S)c1O` is 31.6 µM (active). Still for that read-out and setting: next, `COCc1ccc(C(=O)N2CCc3c([nH]c4ccccc34)C2c2ccccn2)s1` (stereo not drawn): “inactive”; `COc1cccc(/C=N/NC(=O)c2[nH]nc3c2CCc2ccccc2-3)c1O`: “inactive”; `COc1ccc(-c2csc(Nc3ccccn3)n2)cc1`: “inactive”. In the case of `COc1cccc([C@@H]2Oc3ccc(Br)cc3C(=O)[C@H]2OC(=O)NCc2ccc3c(c2)OCO3)c1`, the Potency result was “inactive”.

`COc1cc(C2C(C#N)=C(C)NC3=C2C(=O)CC(C)(C)C3)ccc1O` (stereo not drawn): the Potency was 12.6 µM (active). On the same count and under the same terms, the entry for `Cc1[nH]n(C)c(=O)c1N=Nc1ccc(S(C)(=O)=O)cc1` is “inactive”; for `CCn1c2ccccc2c2cc(NC(=O)Nc3ccc([N+](=O)[O-])cc3C)ccc21` it is “inactive”.

Consider `O=C(NC(=S)Nc1ccc(S(=O)(=O)N2CCOCC2)cc1)c1ccccc1[N+](=O)[O-]`, for which the Potency result is “inactive”. Consider `c1cnn(-c2cc(N3CCOCC3)ncn2)c1`, for which the Potency result was “inactive”. On the same count and under the same terms, next, `O=[N+]([O-])c1ccccc1NCc1ccc(Cl)cc1`: “inactive”; `CS(=O)(=O)c1ccc(Cl)c(NC(=O)Nc2ccccc2)c1`: “inactive”. The same measure, in the same setting: the figure for `COc1cccc(/C=N\NC(=O)C2=NNC(=O)C2C)c1O` (stereo not drawn) is 7.08 µM (active). On the same count and under the same terms, the entry for `O=C(CCCN1C(=O)/C(=C\c2ccccc2)SC1=S)Nc1ccccc1O` is “inactive”; for `COc1ccc2c(c1)O[C@@H](c1ccc3c(c1)OCO3)[C@H](OC(=O)NCCc1ccc(OC)c(OC)c1)C2=O` it is “inactive”; for `COc1ccc(OC)c(NC(=O)CN(Cc2ccc(Cl)cc2)S(C)(=O)=O)c1` it is “inactive”.

For `Oc1ccc(/C=N/NC2=NCCCCC2)c(O)c1`, the Potency was 22.4 µM (active).

Take `CN(C(=O)CCn1c(=S)oc2ccccc21)C1CCCCC1`: the Potency entry is “inactive”.

On to `N#C/C(=C\c1ccc(O)c(O)c1)C(N)=O`, for which the Potency was 7.08 µM (active). Same read-out and setting: next, `CN(C)C(=S)Nc1ccc(Br)cc1Cl`: “inactive”.

With `Cc1cc(=O)n2c3c(cccc13)CCC2`, the Potency entry was “inactive”. Same read-out and setting: next, `O=C(NC(=O)N1CCSCC1)c1c(Cl)cccc1Cl`: “inactive”. On the same count and under the same terms, next, `Cc1cc(=O)[nH]c(=S)[nH]1`: “inactive”; `COc1ccc(C(=O)C2CCCN(C(=O)c3cnsn3)C2)c(C)c1` (stereo not drawn): “inactive”; `CC(C)(C)NC(=O)NCc1ccco1`: “inactive”. As to `COc1ccc(C2C(C#N)=C(N)Oc3cc(N)ccc32)cc1OC` (stereo not drawn), the Potency is 12.6 µM (active). As to `NC(=O)c1ccc(NC(=O)COC(=O)c2c3c(nc4ccccc24)/C(=C\c2ccc4c(c2)OCO4)CCC3)cc1`, the Potency was 3.16 µM (active). The same measure, in the same setting: the entry for `O=C(N/N=C/c1ccc([N+](=O)[O-])o1)c1cccc(S(=O)(=O)N2CCOCC2)c1` is “inactive”; for `CCOc1cccc(/C=N/NC(=S)NCCN2CCOCC2)c1O` it is 35.5 µM (active); for `O=C(Nc1ccc2c(c1)OCCO2)c1cnccn1` it is “inactive”. Consider `CCOC(=O)N1CCN(c2c(NCCN3CCN(c4ccccc4F)CC3)c(=O)c2=O)CC1`, for which the Potency entry is “inactive”. Take `CCc1cccc2c(=O)c(C(=O)NCCCOC)c[nH]c12`: the Potency entry is “inactive”. On the same count and under the same terms, the entry for `Cc1oc(C(N)=O)cc1COc1ccc(C(N)=O)cc1` is “inactive”; for `CC(=O)c1c(C)[nH]c(=S)c(C#N)c1-c1ccc(F)cc1` it is “inactive”. On the same count and under the same terms, next, `CCC(C)NC(=O)C1c2ccccc2Oc2ccccc21` (stereo not drawn): “inactive”; `Nc1ccccc1SC(C[N+](=O)[O-])c1ccccc1` (stereo not drawn): 6.31 µM (active); `C=CCNC(=O)CSc1nc2scc(-c3ccco3)c2c(=O)n1CC=C`: “inactive”. The same measure, in the same setting: the entry for `O=C(Cc1ccccc1)Nc1c(Cl)ccc2nsnc12` is “inactive”; for `Cc1cc(-c2nnc(CCC(=O)NC(c3ccccc3)c3ccccc3)o2)no1` it is “inactive”; for `CCOC(=O)C1CCN(CCC(=O)Nc2cccc(C)c2)CC1` it is “inactive”. `O=C(Nc1ccc(S(=O)(=O)Nc2nccs2)cc1)c1cccc(S(=O)(=O)N2CCOCC2)c1`: the Potency entry is “inactive”.

For the compound `COc1ccc(C2CC(c3ccccc3)=NN2C(=O)CSc2nccc(=O)[nH]2)cc1` (stereo not drawn), the Potency entry was “inactive”. On the same count and under the same terms, the figure for `COc1ccc(Cc2nnc(N/N=C/c3ccccc3O)[nH]c2=O)cc1OC` is 6.31 µM (active); for `O=C(NCCOCc1ccc(Cl)cc1)c1ncn[nH]1` it is “inactive”; for `CN(CC(O)COc1ccc(S(=O)(=O)N2CCOCC2)cc1Cl)C1CCCCC1` (stereo not drawn) it is “inactive”. Still for that read-out and setting: the entry for `CC1(C)CC(=O)C(N=Nc2c(F)cccc2F)=C(O)C1` is “inactive”. With `Cc1nc(C(=O)N2CCCC(C(=O)c3ccc(Cl)cc3)C2)cs1` (stereo not drawn), the Potency entry was “inactive”. Same read-out and setting: the entry for `Cc1ccnc(NC(=O)CCC(=O)N(CC(=O)NCCc2ccccc2)Cc2cccs2)c1` is “inactive”. In the case of `O=c1nc2s/c(=C\c3ccco3)c(=O)n2nc1Cc1ccccc1`, the Potency is 15.8 µM (active). Consider `COc1ccc(C2C(C#N)=C(/N=C/N3CCOCC3)OC3=C2C(=O)CC(C)(C)C3)cc1OC` (stereo not drawn), for which the Potency entry is “inactive”. Still for that read-out and setting: next, `CCOC(=O)CSc1nc(C)c(Oc2ccc(Cl)cc2Cl)c(=O)[nH]1`: “inactive”; `Cn1c(C(=O)O)ccc1S(=O)(=O)N(Cc1ccccc1)Cc1ccccc1`: “inactive”.

As to `CC1(OC(=O)C2CCCC2)C(=O)C=C2C=C(c3ccc(C#N)cc3)OC=C2C1=O` (stereo not drawn), the Potency entry was “inactive”. The same measure, in the same setting: next, `Cc1c([N+](=O)[O-])c(N)nn1C`: “inactive”.

As to `CC(=O)Nc1ccc(/C=N/Nc2ccc(C(=O)c3c(C)cc4ccccn34)cc2[N+](=O)[O-])cc1`, the Potency result is “inactive”. The same measure, in the same setting: the entry for `O=C(Nc1ccccc1)N1CCN(C2c3ccccc3-c3ccccc32)CC1` is “inactive”.

As to `O=C(CCCCCNC(=O)c1ccccc1)N/N=C/c1ccccc1`, the Potency result was “inactive”. Same read-out and setting: the entry for `Cc1cccc(N2C(=O)CC(SC(N)=Nc3ccccc3)C2=O)c1` (stereo not drawn) is “inactive”. Same read-out and setting: next, `CC(C)C1N=C2c3ccccc3N=C(SCC(=O)c3ccc(O)c(O)c3)N2C1=O` (stereo not drawn): 25.1 µM (active); `Brc1ccc(CSc2ccc(-c3ccco3)nn2)cc1`: “inactive”. With `COc1cccc([C@@H]2Oc3ccc(Br)cc3C(=O)[C@H]2OC(=O)NCCc2ccc(OC)c(OC)c2)c1`, the Potency is 14.1 µM (active). Take `COc1cccc(N2C(=O)CC(N3CCc4ccccc4C3)C2=O)c1` (stereo not drawn): the Potency entry was “inactive”. For `CCOCCCNCc1cc(Br)ccc1OCC`, the Potency entry is “inactive”. Same read-out and setting: next, `CCOc1ccc(-c2nc(N)ncc2-c2ccccc2OC)c(O)c1`: “inactive”. In the case of `CN(C)C(=O)c1nc2ccc(Cl)cn2c1CNCc1cccc(OC(F)(F)F)c1`, the Potency result was “inactive”.

Consider `CN1CCN(c2ncc3c(n2)CC(c2ccccc2F)CC3=O)CC1` (stereo not drawn), for which the Potency entry was “inactive”.

For the compound `CC1(OC(=O)CCc2ccccc2)C(=O)C=C2C=C(c3ccc(C#N)cc3)N(CCc3ccccn3)C=C2C1=O` (stereo not drawn), the activity change, negative = inhibition is -1.14% [at 11.4 µM] (inactive).
